Test results published in ChEMBL document CHEMBL4513216, “Probing the Open Global Health Chemical Diversity Library for Multistage-Active Starting Points for Next-Generation Antimalarials” (ACS Infect Dis, 2020).
Among all 65,000 compounds or so, about 2,100 (3.2%) showed an effect of 50% or more. The median lay at about -52%. Shown is part of a subset that was picked to be rich in strong results.

Test system: Plasmodium falciparum
Experiment: Screen against P. falciparum Asexual Blood Stage (ABS), at 5uM
Type: functional, Dd2
Details: tested at 5 uM

Point of comparison: `CN(C)CCCNC(=O)c1ccc(N(C)S(C)(=O)=O)cc1Cl`, INHIBITION -70.5%. Against it:
- COc1nccc(N2CC[C@@H](N3CCC(O)CC3)[C@H](O)C2)c1C#N — lower, -75.9%
- COc1nccc(N2CC[C@@H](N3CCN(C)CC3)[C@H](O)C2)c1C#N — higher, -50.4%
- O=C([C@H]1C[C@H]2OCC[C@H]2N(CC2CCOCC2)C1)N1CCCCO1 — higher, -23.2%
- Clc1cccc(-n2cnnn2)c1N1CCCCC1 — higher, -48.1%
- CCOC(=O)C1CN(CC2CC2)Cc2ncn(CC)c21 (stereo unspecified) — higher, 14%
- CNC(=O)CN1CCOCC12CCN(C(=O)c1ccc(C)cc1)CC2 — lower, -78%
- Cn1cc(C[C@H]2[C@H](N3CCOCC3)CCN2c2ncc(F)cn2)cn1 — higher, -63.8%
- CN(CCn1cccn1)S(=O)(=O)c1ccc(C#N)cc1 — higher, -48.4%
- COCCCC1CCCCN1S(=O)(=O)c1cccc(C#N)c1 (stereo unspecified) — higher, -16.1%
- CCN1CCCC1CN(CCN(C)C)S(=O)(=O)c1ccc(C#N)cc1 (stereo unspecified) — higher, 59.7%
- N#Cc1cccc(S(=O)(=O)N2CCCCC2CCN2CCCC2)c1 (stereo unspecified) — higher, -4%
- CCN(C)C[C@@H]1CN(S(=O)(=O)c2ccc(C#N)cc2)C[C@@H]1CO — higher, 15.5%
- CCN1CCCC1CN(CCN(C)C)S(=O)(=O)c1cccc(C#N)c1 (stereo unspecified) — higher, 60.4%
- CN1CCN(C(=O)c2cnsn2)c2cc(F)ccc21 — lower, -79.3%
- CSc1ccc(-c2noc(CN(CC(C)C)CC(C)C)n2)cc1 — higher, -63.5%
- O=C(O)C1(Cc2cc(-c3ccc(F)cc3)no2)CCOCC1 — higher, -19.8%
- Cc1ccc(NC(=O)CC2Cn3ncnc3NC2=O)cc1C (stereo unspecified) — higher, -65.7%
- Cc1cnn(CC2CCCN2Cc2nccn2C)c1 (stereo unspecified) — lower, -72.8%
- CCn1ccnc1CN1CCCC1Cn1cc(C)cn1 (stereo unspecified) — higher, 65.6%
- Cc1cnn(CC2CCCN2Cc2nccn2CC(F)(F)F)c1 (stereo unspecified) — higher, -0.234%
- O=C(CCc1ccccc1F)NS(=O)(=O)c1ccc2c(c1)OCCO2 — higher, -17.8%
- CCS(=O)(=O)N1CCCC2(COCCN(c3ccccn3)C2)C1 (stereo unspecified) — higher, -1.4%
- COCC(O)CNC(=O)Nc1ccc(Cl)cc1-n1cccc1 (stereo unspecified) — higher, -45.8%
- CCCn1ncc(CN(Cc2ccsc2)Cc2ccco2)c1C — lower, -122%
- CCCn1ncc(CN(Cc2cccnc2)Cc2ccsc2)c1C — lower, -129%
- CCCn1ncc(CN(CCN(C)C)Cc2ccsc2)c1C — higher, 54.5%
- CCCc1cc(C(=O)NC(COC)c2ccnn2C)no1 (stereo unspecified) — higher, 4.52%
- COCCN(Cc1ccccn1)Cc1sccc1C — lower, -158%
- Cc1ccsc1CN(CCN(C)C)Cc1ccccn1 — higher, 58.9%
- Cc1ccsc1CN(Cc1ccccn1)CC(C)C — higher, -56.9%
- Cc1ccc(CCNC(=O)CC2COCCN2S(=O)(=O)N(C)C)s1 (stereo unspecified) — higher, -49%
- Cc1nc(C)n(CC2CCCN2Cc2nc(C)c3ccccc3n2)n1 (stereo unspecified) — higher, 55%
- Cc1nc(C)n(CC2CCCN2Cc2nc3ccccc3nc2C)n1 (stereo unspecified) — higher, 31.2%
- Cc1nn(C)c(C)c1C1CCCN1Cc1nc2ccccc2n1C (stereo unspecified) — higher, 1.9%
- Cc1nc2ccccc2nc1CN1CCCC1c1c(C)nn(C)c1C (stereo unspecified) — higher, 58.1%
- Cc1nc(CN2CCCC2Cn2cncn2)nc2ccccc12 (stereo unspecified) — higher, -14.5%
- Cc1cc(C)n(CC2CCCN2Cc2ncc(C(C)(C)C)o2)n1 (stereo unspecified) — lower, -80.1%
- Cc1nc(C)n(CC2CCCN2Cc2nc(N)c3ccccc3n2)n1 (stereo unspecified) — lower, -98.4%
- Cc1nc(CN2CCCCC2Cn2cncn2)nc2ccccc12 (stereo unspecified) — higher, -50.6%
- Cc1nc(C)n(CC2CCCN2Cc2ncc(C(C)(C)C)o2)n1 (stereo unspecified) — higher, 61.9%
- Cc1nn(C)c(C)c1C1CCCN1Cc1nc(C)c2ccccc2n1 (stereo unspecified) — higher, -19.2%
- Cc1nc(CN2CCCC2Cn2cccn2)nc2ccccc12 (stereo unspecified) — higher, 55.5%
- Cc1nc(C)n(CC2CCCCN2Cc2ncc(C(C)(C)C)o2)n1 (stereo unspecified) — higher, -43.5%
- CCn1nccc1CNC(=O)Cn1cc2c(n1)c(C)nn2C(C)C — lower, -127%
- CC(C)N1CCOCC2(CCCN(C(=O)c3cncn3C)C2)C1 (stereo unspecified) — lower, -78.3%
- O=C(NCc1cc[nH]n1)NCC(O)c1ccc(F)cc1 (stereo unspecified) — higher, 3.65%
- Cc1ccc(CN2CCC3(CC2)C(c2ccccc2)CC(=O)N3C)o1 (stereo unspecified) — higher, 17.1%
- C=Cn1cc(CN2CCC(c3ncc(Cl)cc3S(C)(=O)=O)CC2)c(C)n1 — higher, 14.8%
- CN(C(=O)CN1CCOC(Cn2cccn2)C1)c1nccs1 (stereo unspecified) — higher, -24.5%
- Cc1nc2ccccc2nc1CN1CCCC1Cn1cccn1 (stereo unspecified) — higher, 69.3%
- Cc1nc2ccccc2nc1CN1CCCCC1Cn1cccn1 (stereo unspecified) — lower, -78.3%
- Cc1nc2ccccc2nc1CN1CCCC1Cn1cncn1 (stereo unspecified) — higher, 62.3%
- Cc1cnn(CC2CCCN2Cc2nc3ccccc3nc2C)c1 (stereo unspecified) — lower, -88.9%
- Cc1c(Cl)c(CN2CCCC2Cn2cncn2)nc2ccccc12 (stereo unspecified) — higher, 16.2%
- Cc1nc2ccccc2nc1CN1CCCC(Cn2cncn2)C1 (stereo unspecified) — lower, -96.3%
